Compound activity from PubChem BioAssay.
CBX7 AlphaScr: CBX7 chromodomain binding inhibitors, primary screen, biochemical, AlphaScreen; AID 1224903, 2016; actives 1.1% (n = 66,000); AlphaScreen His6-CBX7 / biotin-H3K27me3 peptide binding; stronger effect = lower value; normalised signal (fraction of DMSO) (test concentration not listed); in the data active = normalised signal below about 0.5
Target sequence (O95931 whole entry, looked up): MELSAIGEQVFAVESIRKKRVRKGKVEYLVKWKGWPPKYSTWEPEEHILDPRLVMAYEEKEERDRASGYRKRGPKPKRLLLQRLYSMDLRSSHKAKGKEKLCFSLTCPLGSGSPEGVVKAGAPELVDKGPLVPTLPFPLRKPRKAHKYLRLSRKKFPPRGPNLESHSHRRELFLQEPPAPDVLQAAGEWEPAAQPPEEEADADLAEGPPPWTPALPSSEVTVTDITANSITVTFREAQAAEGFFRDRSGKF
An asterisk follows results filed as active. Only a selection was taken, and hits are over-represented in it overall.

SMILES | CBX7 AlphaScr
CCOc1ccccc1NC(=O)Cn1cnc2scc(-c3ccccc3)c2c1=O | 0.915
CCCn1cnc2cc(NCc3ccc(C)cc3)ccc21 | 0.463*
Cc1ccc2nc(-c3cccnc3)c(Nc3ccccc3)n2c1 | 1.09
O=C(c1ccc2c(c1)N(Cc1ccccc1)CCS2)N1CCN(c2ccccn2)CC1 | 0.617
Cc1cc(NC(=O)C2(S(=O)(=O)c3ccc(Cl)cc3)CC2)no1 | 1.01
CCc1nnc(NC(=O)c2ccc(S(=O)(=O)N3CCCC3)cc2)o1 | 0.454*
CCCN(CCC)C(=O)Cn1ncc2c1-c1ccccc1OC2 | 1.08
CCOc1ccccc1NC(=O)CSc1nccn1-c1cccc(OC)c1 | 0.481*
CC1CC(C)CN(S(=O)(=O)c2ccc(C(=O)Nc3nc(-c4ccncc4)cs3)cc2)C1 (configuration not stated) | 1.02
CCc1nnc(NC(=O)c2ccc(S(=O)(=O)N3CCCCC3CC)cc2)o1 (configuration not stated) | 0.59
COc1cc2[nH]c(=O)n(CCC(=O)N3CCN(c4cccc(Cl)c4)CC3)c(=O)c2cc1OC | 1.01
COc1cccc(NC(=O)C(=O)NCCCn2ccnc2)c1 | 0.871
CCN(CC)S(=O)(=O)c1ccc2c(c1)N(CC(=O)N1CCN(c3ccccn3)CC1)C(=O)CO2 | 1.03
O=C(CSc1nccn1-c1cccc(Cl)c1)Nc1cccc(F)c1 | 0.832
O=c1nc(-c2ccccc2)c2cc(Br)ccc2[nH]1 | 0.954
Cc1ccc2n1CCn1cc(-c3ccc(Cl)c(Cl)c3)cc1-2 | 1.05
COc1ccc(OC)c(NC(=O)CSc2nccn2-c2cccc(C)c2)c1 | 0.678
CCOC(=O)c1cnc2ccc(Cl)cc2c1Nc1ccc(N2CCOCC2)cc1 | 0.579
CCCCN(CC)S(=O)(=O)c1ccc(C(=O)Nc2nnc(C)o2)cc1 | 0.0241*
COc1ccc(NC(=O)Cn2c(SCc3ccc(C)cc3)nc3ccncc32)cc1OC | 0.9
Cc1ccc2nc(-c3ccccn3)c(Nc3ccccc3)n2c1 | 0.109*
CCOc1ccc(Nc2nc(-c3c(C)nc4ncccn34)cs2)cc1 | 0.882
CCc1cccc(C)c1NC(=O)CN1C(=O)CSc2ncccc21 | 1.06
O=C(NC1CCCC1)C1C2C=CC3(CN(Cc4ccccc4Cl)C(=O)C13)O2 (configuration not stated) | 1.11
O=C(O)CCc1ccc(-c2ccccc2)n1-c1ccc(F)cc1 | 0.931
SMILES | CBX7 AlphaScr
Clc1ccc2nc(-c3ccccn3)c(Nc3ccc4c(c3)OCCO4)n2c1 | 0.152*
COc1ccc(C2(C(=O)NCC3(c4ccccc4)CCOCC3)CCOCC2)cc1OC | 1.08
CCOC(=O)CCCCC(=O)c1[nH]c(=O)[nH]c1CSc1nnc2c(n1)[nH]c1ccccc12 | 0.423*
CCc1cc2c(C)cc(=O)oc2c(CN2CCCCCC2)c1O | 0.964
Cc1cc(C)c(S(=O)(=O)Nc2cccc3cccnc23)c(C)c1 | 1.28
NC1CCCc2c1[nH]c1ccc(Br)cc21 (configuration not stated) | 1.03
COc1ccc(OC)c(NC(=O)c2c(NCc3cccs3)sc3c2CCCC3)c1 | 0.593
CCOC(=O)c1cnc2c(C)cc(C)cc2c1Nc1ccc(N2CCCCC2)cc1 | 0.284*
Cc1cc(Nc2ccc(Cl)c(C)c2)n2nc(C)nc2n1 | 1.12
Cc1ccc(NC(=O)CCc2c(C)nc3c(-c4ccccc4)c(C)nn3c2C)c(Cl)c1 | 1.26
CC(C)c1ccc(C(c2ccccc2)N2CCN(C(=O)CCc3c[nH]c4ccccc34)CC2)cc1 (configuration not stated) | 0.586
COc1ccccc1Nc1nc(-c2sc(NC(C)=O)nc2C)cs1 | 0.943
CCN(CC)S(=O)(=O)c1ccc2c(c1)c(=O)c(C(=O)NCc1ccc(C)cc1)cn2C | 1.13
O=C(CCc1nc(-c2ccccc2F)no1)NCCCN1CCC(Cc2ccccc2)CC1 | 0.932
Cc1ccc(C(=O)Nc2ccccc2)cc1S(=O)(=O)N1CCOCC1 | 1.02
CCCCN(CC)S(=O)(=O)c1ccc(C(=O)Nc2ccccc2-c2nc3ccccc3s2)cc1 | 1.15
COc1ccc(Nc2nc(-c3ccccc3Cl)nc3ccccc23)cc1 | 1.09
CCN1CCCC1CNC(=O)c1ccc2c(c1)N=C(C)c1ccccc1S2 (configuration not stated) | 1.07
COc1cc(OC)cc(C(=O)Nc2nc(-c3ccccn3)cs2)c1 | 0*
COc1ccccc1CNc1nc(-c2ccccc2F)nc2ccccc12 | 0.323*
O=C(O)c1cccc(NCc2cccc(OCc3ccccc3)c2)c1 | 0.855
COc1ccc(CCNC(=O)CN2C(=O)COc3ccc(C(C)(C)C)cc32)cc1OC | 0.533
O=C(CCn1nc(-c2ccccc2)ccc1=O)NCC1CCCO1 (configuration not stated) | 0.984
O=C(CSc1nnnn1-c1ccccc1)Nc1ncccn1 | 0.134*
CCCCOc1cccc(NC(=O)CCSc2nccn2C)c1 | 0.953
